From PubChem BioAssay
Inconclusive results are not listed. Calls of active or inactive are those of the source.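 Rule for the calls, unless noted: active = percent response above a set limit, the screen-wide mean plus 3 SD (cut at about 130% in these data); inactive = the rest.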

How the values were obtained:
[1] = rapamycin-like changes in RPL19A-GFP expression – cell-based, S. cerevisiae, multiplex flow cytometry, primary screen (AID 1862; in the data active = percent of DMSO control GFP below about 86%;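 note: lower values mimic rapamycin by blocking the RPL19A rise seen in DMSO cells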); settings: S. cerevisiae RPL19A-GFP strain, flow cytometry fluorescence, 3 h; at 10 µM; stronger effect = lower value
[2] = TOR pathway GLN3 branch reporter MEP2-GFP changes – S. cerevisiae, multiplex flow cytometry, primary screen (AID 1867;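 active = GFP response, as percent of the DMSO control, above the screen-wide mean plus 3 SD, about 139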;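 note: median GFP channel fluorescence of barcode-gated MEP2-GFP cells measured by flow cytometry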); settings: S. cerevisiae MEP2-GFP strain, 3 h, at 10 µM, stronger effect = higher value, 100% means same as DMSO wells
[3] = TOR pathway RTG branch CIT2 reporter changes – S. cerevisiae, GFP fusion, multiplex flow cytometry, primary screen (AID 1870);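 note: barcoded CIT2-GFP strain pooled with four other GFP strains with rapamycin as positive control; median GFP fluorescence per well over plate mean of DMSO wells so 100% = DMSO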; settings: S. cerevisiae CIT2-GFP expression, 3 h, at 10 µM, stronger effect = higher value
[4] = TOR pathway LAP4-GFP level changes – S. cerevisiae, multiplex flow cytometry, primary screen (AID 1873;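 active = GFP signal, as percent of the solvent control, above the screen mean plus 3 SD, about 149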); settings: S. cerevisiae LAP4-GFP expression, 3 h, at 10 µM, stronger effect = higher value
[5] = yeast AGP1-GFP level changes, GLN3 branch – cell-based, multiplex flow cytometry, S. cerevisiae, primary screen (AID 1887;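 active = GFP signal above the screen-wide mean plus 3 SD, that is over about 124.5% of the solvent control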;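 note: AGP1-GFP fusion strain of S. cerevisiae within a five-strain barcoded multiplex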); settings: 3 h, at 10 µM, stronger effect = higher value
[6] = reduced mouse 2C T cell binding to pMHC/ICAM-1 vesicles – MLPCN validation set, flow cytometry, LFA-1/ICAM-1 modulator project, pilot screen (AID 2523;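 active = response below a set limit, under 55% cells CD8-positive and vesicle-bound, and CD8 cells' 90th-percentile brightness under 279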;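 for vesicle binding response: mean PE anti-B7-1 fluorescence of CD8+ cells relative to row control; 100% = QL9-loaded vesicles with DMSO vehicle in the same plate row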); settings: 2C mouse CD8+ T cells, at 7 µM, stronger effect = lower value; double positive events: measured here: CD8+/vesicle+ event percentage
[7] = molecular target: Integrin beta-1 (Homo sapiens) + Integrin alpha-4 (Homo sapiens) (UniProt P13612+P05556); experiment: alpha4beta1 integrin LIBS antibody binding reduction – U937 cells, HUTS-21 mAb, flow cytometry, validation set, VLA-4 allosteric modulator project, pilot screen (AID 2674;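 active = inhibition above 50%, about 3 SD of the validation set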;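 note: antibody binding induced by the VLA-4 ligand LDV present at three times its Kd; 0% = LDV ligand with antibody and no compound and 100% = antibody without LDV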); settings: HUTS-21 LIBS mAb binding, at 6.7 µM, stronger effect = higher value, binding induced by LDV ligand
[8] = calorie-restriction mimetic ROS inhibitors, yeast – validation compound set, pilot screen (AID 2706;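 active = superoxide response below 65% of plate, a cut near 3 SD across the whole screen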;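 note: yeast exposed to compound for one week at 30 degrees C before staining; 100% = mean of all compound wells on the same plate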); settings: S. cerevisiae aging, superoxide DHE fluorescence; at 10 µM; stronger effect = lower value
[9] = molecular target: Beta-adrenergic receptor kinase 1 (Homo sapiens) (UniProt P25098); experiment: GRK2 binders displacing RNA aptamer, biochemical, validation, human GRK2, bead flow cytometry (AID 488806;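 active = aptamer binding inhibition above 30%, about 3 SD of noise from non-fluorescent compounds; inactive = inhibition at or below 30%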); settings: bead-bound GRK2, FAM-aptamer displacement, at 10 µM, stronger effect = higher value
[10] = molecular target: Beta-2 adrenergic receptor (Homo sapiens) (UniProt P07550); experiment: agonist-induced loss of surface beta2AR – cell-based, FAP fluorogen, flow cytometry, validation set, pilot screen (AID 504459;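 active = percent response above 42, roughly 3 SD of non-fluorescent test compounds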;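 note: agonist-driven loss of surface beta2AR via internalization measured by FAP dye flow cytometry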); settings: Am2.2-beta2AR cells, at 10 µM, stronger effect = higher value
[11] = molecular target: AP-2 complex subunit beta (Homo sapiens) (UniProt P63010); experiment: beta-arrestin/AP2 interaction blockers – biochemical, validation set, GST-AP2 beads, flow cytometry, pilot screen (AID 504541;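 active = inhibition above 54%, about 3 SD of non-fluorescent compounds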;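 note: AP2 carries R879A mutation and is captured from E. coli lysate; bead-bound FITC arrestin peptide fluorescence measuring arrestin peptide binding to AP2; 0% = DMSO wells and 100% = excess unlabeled arrestin peptide control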); settings: FITC arrestin peptide, at 10 µM, stronger effect = higher value, AP2 beta2 appendage fragment, R879A mutant
[12] = cytosolic pH regulators acting via V-ATPase – S. cerevisiae, pHLuorin, HTS validation (AID 504600; in the data active = response above about 15%;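 note: plate controls were DMSO for no effect and reference compound for full effect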); settings: V-ATPase proton transport, at 10 µM, stronger effect = higher value
[13] = tested on: anti-desmoglein-3 scFv antibody binding to human DSG3; experiment: blockers of pathogenic pemphigus antibody–desmoglein-3 binding – biochemical, validation compound set, bead-based, flow cytometry, pilot screen (AID 588368;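 active = binding below the plate cutoff, the plate median minus 3 SD, with a reading above zero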;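 note: signal is the median channel fluorescence of bead-bound GFP antibody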); settings: Protein G beads, DSG3-Fc, scFv-GFP binding, at 10 µM, stronger effect = lower value
[14] = Nile Red efflux blockade in pump-expressing yeast – validation compound set, multiplex, phenotypic, pilot screen (AID 588506;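 active = efflux inhibition above 0.42, the validation set average plus 4 SD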;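 note: Nile Red retained in cells so higher fluorescence means more efflux inhibition; 0 = negative control wells and 1 = enniatin B 25 µM full block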); settings: S. cerevisiae pump-expressing triplex, Nile Red efflux flow cytometry; at 10 µM; stronger effect = higher value; the pumps come from Candida albicans
[15] = molecular target: ATP-binding cassette sub-family B member 6 (Homo sapiens) (UniProt Q9NP58); experiment: blockers of ABCB6-driven porphyrin uptake – K562-ABCB6 cells, flow cytometry, validation set, pilot screen (AID 588550;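 active = inhibition above the screen-wide mean plus 3 SD, about 51%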;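 note: 0% = DMSO wells and 100% = benzethonium chloride 70 µM positive control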); settings: K562-ABCB6 porphyrin accumulation, 1 h, at 10 µM, stronger effect = higher value
[16] = AML differentiation inducers, ER-HoxA9 marrow cells – cell-based, GFP/MAC1 double positive, flow cytometry, validation set, primary screen (AID 588685;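 active = differentiation response of at least 50%, scaled between solvent and reference control, from cells with both markers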;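 note: compound exposure lasts four days before antibody staining and flow analysis; 0% = DMSO wells and 100% = 5 µM fulvestrant positive control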); settings: stronger effect = higher value, normalized: vehicle 0, fulvestrant 100

Sequence of Integrin beta-1 (Homo sapiens) + Integrin alpha-4 (Homo sapiens) (P05556 whole entry, looked up): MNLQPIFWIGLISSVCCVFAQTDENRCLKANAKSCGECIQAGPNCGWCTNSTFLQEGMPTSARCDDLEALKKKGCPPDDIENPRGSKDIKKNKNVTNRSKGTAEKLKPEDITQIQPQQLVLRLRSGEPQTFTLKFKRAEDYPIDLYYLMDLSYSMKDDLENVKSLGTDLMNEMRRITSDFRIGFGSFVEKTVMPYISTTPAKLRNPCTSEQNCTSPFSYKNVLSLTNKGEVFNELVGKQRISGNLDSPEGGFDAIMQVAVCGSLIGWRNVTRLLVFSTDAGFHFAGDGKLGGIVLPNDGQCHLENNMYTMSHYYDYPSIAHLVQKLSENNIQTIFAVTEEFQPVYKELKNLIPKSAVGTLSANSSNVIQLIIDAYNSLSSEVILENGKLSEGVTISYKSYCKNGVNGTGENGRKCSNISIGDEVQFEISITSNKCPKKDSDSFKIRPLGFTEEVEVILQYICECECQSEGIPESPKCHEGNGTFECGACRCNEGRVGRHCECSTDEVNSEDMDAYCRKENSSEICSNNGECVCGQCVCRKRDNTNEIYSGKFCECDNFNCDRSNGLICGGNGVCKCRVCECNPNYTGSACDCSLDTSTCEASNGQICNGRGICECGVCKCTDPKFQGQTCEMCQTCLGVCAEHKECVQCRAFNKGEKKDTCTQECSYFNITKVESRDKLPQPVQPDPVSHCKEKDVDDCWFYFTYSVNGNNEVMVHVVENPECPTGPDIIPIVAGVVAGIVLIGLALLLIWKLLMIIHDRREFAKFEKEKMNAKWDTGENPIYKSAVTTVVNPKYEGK
Sequence of Integrin beta-1 (Homo sapiens) + Integrin alpha-4 (Homo sapiens) (P13612 whole entry, looked up): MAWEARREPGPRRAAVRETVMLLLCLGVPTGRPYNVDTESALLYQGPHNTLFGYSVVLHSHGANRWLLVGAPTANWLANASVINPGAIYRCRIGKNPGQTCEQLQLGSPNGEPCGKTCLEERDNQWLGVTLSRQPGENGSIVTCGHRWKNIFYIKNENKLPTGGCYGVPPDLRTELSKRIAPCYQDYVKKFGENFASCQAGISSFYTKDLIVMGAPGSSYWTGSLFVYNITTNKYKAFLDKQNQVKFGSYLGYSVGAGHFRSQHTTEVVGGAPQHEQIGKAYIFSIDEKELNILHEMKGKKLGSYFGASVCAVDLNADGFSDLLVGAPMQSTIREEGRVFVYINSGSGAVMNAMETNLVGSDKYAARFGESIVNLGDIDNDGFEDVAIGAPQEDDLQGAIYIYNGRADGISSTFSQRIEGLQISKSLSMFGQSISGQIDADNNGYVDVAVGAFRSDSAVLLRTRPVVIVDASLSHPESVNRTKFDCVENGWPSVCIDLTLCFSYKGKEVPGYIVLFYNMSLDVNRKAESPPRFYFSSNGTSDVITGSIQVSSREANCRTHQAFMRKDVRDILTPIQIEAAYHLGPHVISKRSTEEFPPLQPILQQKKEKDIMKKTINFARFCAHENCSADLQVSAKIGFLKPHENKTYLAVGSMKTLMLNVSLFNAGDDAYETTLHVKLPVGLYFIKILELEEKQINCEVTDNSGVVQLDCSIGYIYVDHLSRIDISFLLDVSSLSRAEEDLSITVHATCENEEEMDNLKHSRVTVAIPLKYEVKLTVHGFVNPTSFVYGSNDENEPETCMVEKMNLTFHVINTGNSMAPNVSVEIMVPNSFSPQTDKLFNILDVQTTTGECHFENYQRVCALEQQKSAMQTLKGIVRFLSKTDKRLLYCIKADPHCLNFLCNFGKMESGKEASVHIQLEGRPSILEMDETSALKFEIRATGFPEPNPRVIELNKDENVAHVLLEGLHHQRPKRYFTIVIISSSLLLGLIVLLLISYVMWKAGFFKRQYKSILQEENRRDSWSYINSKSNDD
Sequence of AP-2 complex subunit beta (Homo sapiens) (P63010 whole entry, looked up, the tested form may be a part, one chain of several): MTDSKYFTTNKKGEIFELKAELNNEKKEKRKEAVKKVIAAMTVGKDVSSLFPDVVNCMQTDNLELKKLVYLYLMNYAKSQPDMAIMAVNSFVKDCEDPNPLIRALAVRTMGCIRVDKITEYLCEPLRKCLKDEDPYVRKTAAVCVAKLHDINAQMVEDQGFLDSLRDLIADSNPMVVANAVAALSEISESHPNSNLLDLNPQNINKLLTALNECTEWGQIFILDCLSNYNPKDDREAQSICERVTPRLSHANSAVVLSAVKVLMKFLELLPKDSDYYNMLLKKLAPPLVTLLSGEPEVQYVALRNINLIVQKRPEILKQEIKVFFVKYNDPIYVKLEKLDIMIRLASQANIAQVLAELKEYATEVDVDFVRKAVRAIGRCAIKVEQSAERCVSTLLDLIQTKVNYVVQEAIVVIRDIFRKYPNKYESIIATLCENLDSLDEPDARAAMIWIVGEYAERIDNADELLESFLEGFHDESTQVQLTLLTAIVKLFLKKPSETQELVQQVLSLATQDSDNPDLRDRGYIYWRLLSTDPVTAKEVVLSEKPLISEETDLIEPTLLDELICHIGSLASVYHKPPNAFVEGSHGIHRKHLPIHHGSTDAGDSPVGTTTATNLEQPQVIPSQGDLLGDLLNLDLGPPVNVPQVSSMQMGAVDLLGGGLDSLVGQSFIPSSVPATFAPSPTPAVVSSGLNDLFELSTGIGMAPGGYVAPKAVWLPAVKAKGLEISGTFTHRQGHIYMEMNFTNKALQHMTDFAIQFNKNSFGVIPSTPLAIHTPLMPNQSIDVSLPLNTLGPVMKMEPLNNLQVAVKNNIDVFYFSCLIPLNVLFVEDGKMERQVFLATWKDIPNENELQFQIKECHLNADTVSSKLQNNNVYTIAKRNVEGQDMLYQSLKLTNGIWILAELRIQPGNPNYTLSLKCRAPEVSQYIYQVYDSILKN
Sequence of ATP-binding cassette sub-family B member 6 (Homo sapiens) (Q9NP58 whole entry, looked up): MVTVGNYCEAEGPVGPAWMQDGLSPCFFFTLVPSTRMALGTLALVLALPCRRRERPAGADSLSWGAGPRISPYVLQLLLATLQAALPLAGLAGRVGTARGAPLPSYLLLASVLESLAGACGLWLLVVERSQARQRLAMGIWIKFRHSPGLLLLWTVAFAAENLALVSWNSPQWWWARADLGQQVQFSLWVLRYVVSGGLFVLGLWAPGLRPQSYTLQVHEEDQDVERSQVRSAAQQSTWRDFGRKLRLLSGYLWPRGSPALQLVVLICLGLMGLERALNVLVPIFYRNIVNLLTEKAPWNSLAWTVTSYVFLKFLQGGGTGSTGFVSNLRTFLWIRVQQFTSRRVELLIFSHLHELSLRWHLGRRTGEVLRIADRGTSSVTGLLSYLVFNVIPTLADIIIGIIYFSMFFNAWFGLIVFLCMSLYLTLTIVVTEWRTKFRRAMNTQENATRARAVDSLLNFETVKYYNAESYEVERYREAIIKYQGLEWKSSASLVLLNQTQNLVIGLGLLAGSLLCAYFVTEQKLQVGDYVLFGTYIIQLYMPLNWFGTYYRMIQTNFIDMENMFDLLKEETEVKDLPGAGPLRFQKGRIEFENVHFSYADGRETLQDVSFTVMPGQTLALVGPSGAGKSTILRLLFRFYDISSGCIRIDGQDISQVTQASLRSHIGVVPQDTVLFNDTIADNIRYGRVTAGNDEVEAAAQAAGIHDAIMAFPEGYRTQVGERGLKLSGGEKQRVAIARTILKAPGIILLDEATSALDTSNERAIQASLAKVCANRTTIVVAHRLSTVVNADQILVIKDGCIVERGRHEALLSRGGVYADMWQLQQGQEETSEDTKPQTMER
Sequence of Beta-adrenergic receptor kinase 1 (Homo sapiens) (P25098 whole entry, looked up): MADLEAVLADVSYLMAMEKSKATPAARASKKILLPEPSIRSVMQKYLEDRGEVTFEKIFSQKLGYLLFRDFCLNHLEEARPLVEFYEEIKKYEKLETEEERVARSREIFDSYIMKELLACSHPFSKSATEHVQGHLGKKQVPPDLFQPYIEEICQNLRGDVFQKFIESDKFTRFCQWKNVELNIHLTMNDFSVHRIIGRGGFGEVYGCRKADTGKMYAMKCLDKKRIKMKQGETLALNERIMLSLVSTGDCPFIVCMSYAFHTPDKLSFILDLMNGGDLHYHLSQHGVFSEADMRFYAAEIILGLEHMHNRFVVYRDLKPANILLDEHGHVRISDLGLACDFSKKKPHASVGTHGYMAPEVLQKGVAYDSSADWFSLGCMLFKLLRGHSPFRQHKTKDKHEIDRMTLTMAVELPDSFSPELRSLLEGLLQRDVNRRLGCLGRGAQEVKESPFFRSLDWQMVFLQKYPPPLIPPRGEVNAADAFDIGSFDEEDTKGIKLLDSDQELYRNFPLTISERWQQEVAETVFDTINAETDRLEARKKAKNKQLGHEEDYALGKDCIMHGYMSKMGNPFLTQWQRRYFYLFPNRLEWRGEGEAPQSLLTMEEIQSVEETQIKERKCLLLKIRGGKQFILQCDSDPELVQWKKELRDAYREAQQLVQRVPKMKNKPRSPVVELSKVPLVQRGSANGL
Sequence of Beta-2 adrenergic receptor (Homo sapiens) (P07550 whole entry, looked up): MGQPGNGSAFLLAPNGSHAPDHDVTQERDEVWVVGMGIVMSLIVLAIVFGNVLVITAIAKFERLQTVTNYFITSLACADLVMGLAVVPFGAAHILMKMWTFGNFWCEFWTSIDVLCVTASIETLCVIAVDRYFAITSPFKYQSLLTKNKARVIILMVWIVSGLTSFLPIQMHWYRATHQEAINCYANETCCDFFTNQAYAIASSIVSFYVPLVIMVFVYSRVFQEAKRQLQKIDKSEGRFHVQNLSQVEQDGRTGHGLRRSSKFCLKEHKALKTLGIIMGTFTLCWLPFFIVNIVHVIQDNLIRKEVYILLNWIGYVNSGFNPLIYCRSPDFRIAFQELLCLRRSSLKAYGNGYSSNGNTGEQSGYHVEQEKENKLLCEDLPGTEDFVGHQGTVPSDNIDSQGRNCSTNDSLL

Structure (SMILES) | percent of DMSO control GFP [1] | GFP response vs DMSO [2] | percent response of DMSO control [3] | GFP response vs DMSO [4] | GFP response, % of DMSO [5] | double positive events [6] | vesicle binding response [6] | inhibition [7] | superoxide response (% of plate) [8] | aptamer binding inhibition [9] | response [10] | inhibition [11] | response [12] | binding (% of control) [13] | efflux inhibition (fraction of control) [14] | inhibition [15] | differentiation response [16]
CCCC(CCC)C(=O)OC1C[C@H]2CC[C@@H](C1)[N+]2(C)C (stereo not given in full) | 95.2% (inactive) | 132% (inactive) | 93.9% (inactive) | 80.9% (inactive) | 94.9% (inactive) | 59.5% | 155% (inactive) | 14.2% (inactive) | 108% (inactive) | 7% (inactive) | -2.34% (inactive) | -1.17% (inactive) | 0.47% (inactive) | 101% (inactive) | 0.27 (inactive) | 9% (inactive) | 3.28% (inactive)
COC(=O)c1ccc(OCCCCN2CC(C)OC(C)C2)cc1 (stereo not given) | 104% (inactive) | 99.7% (inactive) | 105% (inactive) | 95.9% (inactive) | 102% (inactive) | 63.1% | 228% (inactive) | -3.77% (inactive) | 106% (inactive) | 0% (inactive) | 2.87% (inactive) | -5.73% (inactive) | 2.09% (inactive) | 98.3% (inactive) | 0.39 (inactive) | 5% (inactive) | -11.9% (inactive)
Cc1ccc(C(=O)Nc2ccccc2C(=O)NC(C(=O)O)C(C)C)cc1 (stereo not given) | 96.7% (inactive) | 109% (inactive) | 89.1% (inactive) | 115% (inactive) | 101% (inactive) | 57.3% | 175% (inactive) | -19.5% (inactive) | 116% (inactive) | 3% (inactive) | -2.49% (inactive) | 10.5% (inactive) | 0.12% (inactive) | 99.1% (inactive) | -0.06 (inactive) | 3% (inactive) | -13.6% (inactive)
CC1CCc2cc(F)cc3c(=O)c(C(=O)O)cn1c23 (stereo not given) | 99% (inactive) | 111% (inactive) | 95.4% (inactive) | 101% (inactive) | 96.5% (inactive) | 62.3% | 204% (inactive) | -37.8% (inactive) | 101% (inactive) | 0% (inactive) | -2.58% (inactive) | 10.9% (inactive) | -2.27% (inactive) | 94% (inactive) | -0.04 (inactive) | -15% (inactive) | -6.6% (inactive)
C=C(C)Cn1c(NCCOC)nc2c1c(=O)[nH]c(=O)n2C | 103% (inactive) | 112% (inactive) | 104% (inactive) | 96.6% (inactive) | 98.8% (inactive) | 64.5% | 327% (inactive) | -5.64% (inactive) | 98.4% (inactive) | 3% (inactive) | 3.03% (inactive) | -1.55% (inactive) | -1.65% (inactive) | 99.8% (inactive) | -0.07 (inactive) | -4% (inactive) | 0.24% (inactive)
